# In PubChem BioAssay:
# Assay: viability profiling in RPMI8226 myeloma cells – cell-based, resazurin fluorescence, basal, 24 h, PK04 Diversity Set, profiling panel (AID 1180);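 also: RPMI8826 multiple myeloma cell line at 5000 cells per well; test concentration not given here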
# Settings: higher = more signal
row,Structure (SMILES),z-score
1,CC(C)CON=C1[C@H]2CCn3c(=O)n(-c4ccccc4)c(=O)n3[C@H]2[C@H](O)[C@@H]2O[C@H]12,-0.822
2,COCC(=C=CC[C@@H](O)c1ccccc1OCCO)CCO,1.42
3,O=C1O[C@@H](c2ccccc2)[C@@H](c2ccccc2)N2[C@@H](c3ccc(OCCO)cc3)[C@]3(C(=O)Nc4ccc(C#CCCO)cc43)[C@@H](C(=O)N3CCCCCCC3)[C@H]12,1.55
4,C#C[C@@H]1Oc2ccccc2S(=O)(=O)N2CCC[C@H]12,-0.776
5,CCCC[C@H]1OB(O)C[C@H]2C1=C(C)C[C@H]1C(=O)N(C)C(=O)[C@H]12,-0.466
6,O=C1[C@H]2[C@H]3[C@H](O)[C@H](O)CC(=NOC[C@@H](O)COCc4ccco4)[C@H]3CC[C@H]2C(=O)N1c1cccc(Oc2ccccc2)c1,-0.192
7,CC(C)[C@H](NC(=O)OC(C)(C)C)[C@@H](O)CC(=O)OC(C)(C)C,0.496
8,CO[C@H]1COC(=O)CC=C[C@H](C)[C@@H](NS(=O)(=O)c2ccc(C)cc2)COC(=O)CC=C[C@@H]1C,-0.203
9,CCOC(=O)CCN1C(=O)[C@H]2[C@H]3[C@H](O)[C@H](O)CC(=O)[C@H]3CC[C@H]2C1=O,0.566
10,NC(=O)NCC#Cc1ccc2c(c1)[C@]1(C(=O)N2)[C@H](c2ccc(O)cc2)N2[C@H](c3ccccc3)[C@H](c3ccccc3)OC(=O)[C@H]2[C@@H]1C(=O)N1CCCCCCC1,1.36
11,CCOC(=O)C[C@H]1[C@H](OC(=O)c2ccc(C(=O)c3ccccc3)cc2)[C@@H](NC(=O)c2ccc(-c3ccccc3)cc2)c2cc(OCCCO)ccc2N1C(=O)c1ccc2ccccc2n1,0.909
12,O=C1[C@H]2[C@H]3[C@H](O)[C@H](O)CC(=NO[C@@H]4O[C@H](CO)[C@@H](O)[C@H](O)[C@H]4O)[C@@H]3CC[C@H]2C(=O)N1Cc1ccccc1,-0.145
13,CC(C)(C)N1C(=O)[C@H]2[C@H]3[C@H](O)[C@H](O)CC(=NOCc4ccccc4)[C@@H]3CC[C@H]2C1=O,-1.34
14,C[C@@H](c1ccccc1)N1C(=O)[C@H]2[C@H]3[C@H](O)C=CC(=O)[C@@H]3CC[C@H]2C1=O,0.982
15,CC(C)(C)N1C(=O)[C@H]2[C@H]3[C@H](O)[C@H](O)CC(=NO[C@@H]4O[C@H](CO)[C@@H](O)[C@H](O)[C@H]4O)[C@@H]3CC[C@H]2C1=O,-0.449
16,CCOC(=O)NN=C1C[C@@H](O)[C@@H](O)[C@@H]2[C@@H]3C(=O)N(C(C)(C)C)C(=O)[C@@H]3CC[C@@H]12,-0.559
17,COC(=O)[C@H](C)NC(=O)CCC1CC(OC(=O)NCCc2ccc(F)cc2)CC2(CCCC(COC(=O)NCCc3ccc(Cl)cc3)O2)O1 (some centres not stated),0.761
18,COc1ccccc1CN1C(=O)c2ccccc2[C@@H](C(=O)NCC(F)(F)F)[C@@H]1c1ccc(CO)cc1,0.268
19,C[C@H]1Cc2c(-c3ccccc3)nc3c(c2CO1)CN(CCOc1ccccc1)CC3,0.678
20,COCCCNC(=O)[C@@]1(CCS(=O)(=O)c2ccccc2)N=C(c2ccc(OCCCO)cc2)O[C@H]1c1ccccc1,0.806
21,O=C1CCCC2OC12C(O)CCc1ccccc1 (configuration not stated),0.145
22,COC(=O)CC=C[C@H](C)[C@@H](OCc1ccccc1Br)C(C)C,-1.89
23,CO[C@H]1COC(=O)[C@@H]2CCCN2C(=O)[C@@H](C)COC(=O)CC=C[C@@H]1C,0.0409
24,CC(C)=CCCC(C)=CCON=C1[C@H]2CCn3c(=O)n(C)c(=O)n3[C@H]2[C@H](O)[C@@H]2O[C@H]12,-0.88
25,CN1C(=O)C2C=CC(C(O)C(c3ccccc3)c3ccccc3)N(NC(=O)OC(C)(C)C)C2C1=O (configuration not stated),-0.962
26,CCOC(=O)CCN1C(=O)[C@H]2[C@H]3[C@H](O)[C@H](O)CC(=NNC(=O)OCc4ccc(OC)cc4)[C@@H]3CC[C@H]2C1=O,-1.14
27,CC(CCC(=O)OC[C@H]1O[C@H](C#Cc2ccccc2)C=C[C@@H]1Oc1ccc(C)cc1)=NO[C@@H](C)c1cn([C@H](CO)Cc2ccccc2)nn1,0.911
